# ChEMBL document CHEMBL3988442, “University of Dundee, Small-Polar-MMV Screening Library” (2021)
# Screen size: about 38,000 compounds; about 1,200 (3.2%) showed an effect of 50% or more. The median lay at about -58%. For the sample, strong results were picked, then their nearest neighbours and some compounds at random.
# Test system: Plasmodium falciparum
# Experiment: Calibr Malaria Delayed Death Assay SOP
# Format: functional, organism-based
# Parameters: scale not given: in the data most compounds retested in dose-response had high values
# Details: concentration 4.99e-06 (unit not given; other assays of the set use mol/L)
row,SMILES,Percent Effect [%]
1,CCC(C)N(Cc1ccc(C)cc1)Cc1c[nH]c(C)n1 (stereo not given),77.78
2,COCCNc1cc(C)nn2cnnc12,-138.9
3,Cc1ccnc(NC(=O)c2[nH]nc(C(C)C)c2Br)c1,72.66
4,CN(Cc1cccc(C#N)c1)Cn1nc(C(C)(C)C)ccc1=O,-75.82
5,CCN1CCC2(CC1)CC(Nc1ncccn1)CO2 (stereo not given),-15.58
6,NC1CCCCN(Cc2cc(C3CCCCC3)no2)C1 (stereo not given),62.41
7,Cc1cc(CN2CCN(Cc3cc(C#N)ccc3F)CC2)no1,-43.24
8,Cc1ccc(NC(=O)CN2CCC(OCC3CCCO3)CC2)c(C)c1 (stereo not given),-25
9,N#Cc1cc(C#N)c(SCCC(=O)Nc2ccc(F)cc2)nc1N,10.11
10,CCc1cccc(N2CCC(NC(=O)CCNC(N)=O)CC2)c1,-70
11,CN(C)C(=O)Cc1nc(CN2CCCCC2Cn2cccn2)cs1 (stereo not given),-103.2
12,COC1CCN(CCNC(=O)NCC(C)c2cccc(C)c2)CC1 (stereo not given),54
13,CCSc1nnc(CCNC(=O)OC(C)(C)C)o1,-74.82
14,COCCCNc1nc(CNC(C)=O)cc(-c2ccco2)n1,-87.48
15,CN(C)C(=O)c1cnc2n1CCN(Cc1cccc(C#N)c1)C2.O=C(O)C(F)(F)F,-58.91
16,Fc1ccc(CNC2CCN(CCc3ccncc3)CC2)cc1F,89.24
17,CC(O)c1cccc(-n2c(CCC(=O)O)nc3ccccc32)c1 (stereo not given),-169.3
18,COc1ccc(C[C@H]2CN(Cc3ccoc3)CC[C@@H]2OC)cc1.O=C(O)C(F)(F)F,63.43
19,O=C(c1csnn1)N1CCCC(n2cncn2)C1 (stereo not given),-97.91
20,Fc1ccccc1CN1CCCN(c2ncnc3[nH]ccc23)CC1,-95.46
21,COc1cccc(CC(=O)N2CC[C@@H]3CN(C)S(=O)(=O)[C@@H]3CC2)c1,-25.41
22,CC(C)n1ncc2c1NC(=O)CC21C(=O)Nc2c(Cl)cc(Br)cc21 (stereo not given),-58.13
23,O=C(c1cc2c(s1)CCCCC2)N1CCC(c2ncc[nH]2)CC1,-34.19
24,Cc1ccc(C(=O)Nc2nnc(C3CC3)s2)c(-n2cnnn2)c1C,-130.7
25,CN(C)c1ncccc1CNS(=O)(=O)c1cc(F)ccc1F,-126.3
26,CN(Cc1ccco1)C[C@@H]1OC[C@H]2CN(Cc3nccs3)CC[C@H]21.O=C(O)C(F)(F)F.O=C(O)C(F)(F)F,-54.97
27,CCS(=O)(=O)N1CCc2c(CN3CCOCC3)cncc2C1.Cl.Cl,-14.39

row,SMILES,Percent Effect [%]
1,CN(C)C(=O)c1nn(C)c2c1CN(Cc1ccoc1)C2,-66.64
2,OCCN1CCN(CC(O)c2cc(Cl)ccc2Cl)CC1 (stereo not given),-5.982
3,COc1ncc(C2(O)CCN(Cc3cccc(F)c3F)CC2)c(OC)n1.Cl,-65.3
4,CCN(C)C(=O)Nc1cc(F)c(OC)cc1F,-13.37
5,Cc1nccn1Cc1nnc(C2CCCN(c3ncccc3F)C2)n1C (stereo not given),-123.3
6,NS(=O)(=O)c1cnn(CCC(=O)N(C2CCCCC2)C2CC2)c1,-77.61
7,CN(C)CCN(C)C[C@@H]1CN(Cc2cccc(O)c2)C[C@@H]1CO,-40.55
8,COc1cccc(Cl)c1-c1cc(CN)ccc1F,65.68
9,CCOC(=O)N1CCN(c2nc(CCN)nc3sc(C)c(C)c23)CC1,65.93
10,Cc1nccn1-c1ccc(C(C)NCCc2ccccn2)cc1 (stereo not given),9.885
11,O=C(CCc1ccsc1)NCC1CCN(Cc2cccs2)CC1,58
12,CCC(Nc1nc(C)nc2onc(C)c12)c1cccs1 (stereo not given),19.14
13,c1cnnc(N2CCCC2CNc2ncnc3ccsc23)c1 (stereo not given),-78.5
14,O=C(c1ccc(F)c(F)c1)N1CCCC1CN1CCCC1 (stereo not given),-45.59
15,CC(C)Cn1ncc(C(=O)NS(=O)(=O)C2CCCC2)c1C1CC1,-142.6
16,NC(=O)C1(c2cnccn2)CCCN1Cc1ccccn1 (stereo not given),-37.82
17,C[C@@H](O)CNc1c(NCc2ccco2)c(=O)c1=O,-66.82
18,Fc1ccc(CN2CCCC3(COCCN(Cc4c[nH]nn4)C3)C2)cc1.O=C(O)C(F)(F)F.O=C(O)C(F)(F)F (stereo not given),61.69
19,OCC1CCCN(Cc2c(C3CCCC3)[nH]c3ncccc23)C1 (stereo not given),11.34
20,COC1CCN(C(=O)Cn2ncc(N3CCCCC3)cc2=O)C1 (stereo not given),-24.14
21,CCS(=O)(=O)c1cccc(C(=O)Nc2cccc3c2C(=O)N(C)C3=O)c1,-74.2
22,Cn1ccc(CN2CCC(c3ccccc3)CC2)cc1=O,20.97
23,CC(=O)N(C)C(c1cccc(F)c1)c1ccccn1 (stereo not given),-75.26
24,O=C(NC1CCN(c2ccccc2OC(F)F)C1)c1cccnc1 (stereo not given),-43.56
25,CC1CS(=O)(=O)CCN1Cc1ccccc1N(C)C (stereo not given),-5.29
26,Cc1ccsc1CNCCCOc1ccccn1,53.78
27,OC[C@@H]1CCCN1c1nccc(-c2c[nH]nc2-c2ccncc2)n1,66.81

row,SMILES,Percent Effect [%]
1,CN(C)C(=O)Cc1ccc(-c2cccc3c2CCNC3)cc1,-89.76
2,CC(C)[C@H]1CN(C2Cc3ccccc3C2)C[C@@H]1NS(=O)(=O)N(C)C,61.34
3,CCc1nn(C)c(Cl)c1CN1CCCC(c2cc(O)nc(C)n2)C1 (stereo not given),11.23
4,Cc1cc(C(N)=O)c(N2C[C@@H](C)[C@@](C)(O)C2)nc1C,-47.89
5,Cc1ccc(-c2cccc(N3CCC(NC4CCOCC4)CC3)c2)cc1,-119.9
6,CCCc1nc2c(c(C)c(C)n2Cc2cccnc2)c(N)c1CC,64.11
7,O=C(O)CCCC(=O)N1CCC(c2noc3cc(F)ccc23)CC1,-131.6
8,CN1CCN(C[C@H]2OC[C@@H]3CCN(Cc4ccsc4)C[C@@H]32)CC1,77.67
9,Cc1cc(Br)ccc1NCc1ccc(C(=O)N(C)C)[nH]1,-35.81
10,COCCN1CC[C@@H](O)[C@@H]1Cc1ccccc1.O=C(O)C(F)(F)F,-35.17
11,COc1ccc(C)cc1NC(=O)Nc1cnc(N2CCOCC2)nc1,6.993
12,COc1ccc(CN2CC[C@H](O)[C@@H]2Cc2cnn(C)c2)cc1.O=C(O)C(F)(F)F,-6.903
13,CCc1cnc(N)nc1NCCC(=O)NC1CCCCC1,-82.55
14,O=C(c1cc(C2CC2)no1)N1C[C@H]2CC[C@@H]1CN(Cc1ccccn1)C2,5.083
15,Cc1noc(C)c1C(=O)NCc1cc[nH]n1,-1.688
16,CCOC(=O)N1CCN(c2nc(C)ncc2CC)CC1,-56.83
17,CC[C@H]1CN2CC[C@H]1C[C@@H]2CNCc1ccc(OC(F)(F)F)cc1,85.66
18,CN(C)c1nc(NCc2ccccc2Cn2cccn2)ncc1F,-30.26
19,Cn1ccnc1-c1cn(CCCc2nnc(N)s2)nn1,-41.76
20,COc1ccc(CNC(=O)c2ccc(Cl)cc2F)cc1C(=O)O,-124.3
21,COc1ccc(S(=O)(=O)N2C[C@@H]3CN(C)CCO[C@@H]3C2)cc1,58.7
22,Cc1noc([C@@H]2C[C@@H]3CCN(c4nnc(C)s4)C[C@H]3O2)n1.O=C(O)C(F)(F)F,-44.29
23,CC(Nc1nc(-c2ccncc2)nc2c1CCNC2)c1ccccc1 (stereo not given),70.67
24,COCCCN(CCOC)C(=O)Nc1ccc(Br)cc1,-39.78
25,CCN(CC)Cc1ccc(C(=O)NC2CCc3cc(Br)ccc32)o1 (stereo not given),46.2
26,CC(NC(=O)c1ccc(Cl)cc1)c1nnc(SCC(=O)O)n1C (stereo not given),-106.5
27,Cc1ccc(C(=O)N2CCCC3(C2)C(=O)N(C)c2ccccc23)c(=O)[nH]1 (stereo not given),-167.7

row,SMILES,Percent Effect [%]
1,Cc1ncsc1C(=O)NCCNc1ncccc1C#N,-35.74
2,O=C(c1ccc(-n2cccc2)c(F)c1)N1CCCN2CCCC2C1 (stereo not given),6.651
3,Cc1cc(C(=O)N(C)CCCn2cccn2)nc(N)n1,-80.13
4,Cc1cc(CNC(=O)NCC(O)c2cccc(C(F)(F)F)c2)no1 (stereo not given),-35.43
5,Fc1ccc(CN2CCCC2Cn2cncn2)c2ncccc12 (stereo not given),10.61
6,O=S(=O)(NC1=NCN(CCc2cccs2)CN1)c1ccc(Br)cc1,-31.17
7,COC(=O)CC(c1ccc(O)c(Cl)c1)c1oc(C)cc(=O)c1O (stereo not given),-28.31
8,CC(C)C[C@H](N)C(=O)N1CCSc2ccccc2C1.Cl,47.22
9,CN1CCC(O)(CNCc2ccc(F)c(C(F)(F)F)c2)CC1,82.66
10,N[C@H]1CN(Cc2cnc(N3CCCC3)nc2)C[C@@H]1C1CC1,-9.289
11,CC(C)c1n[nH]c(C(=O)Nc2ccncc2)c1Br,-170.8
12,CC1CCN(CCNC(=O)c2sccc2C2CC2)CC1,-42.92
13,O=C(c1ccc2c(c1)OCO2)N1CCCSCC1CN1CCCC1 (stereo not given),-7.883
14,O=C(CCOc1cccc(F)c1)N1CCCC1Cn1cccn1 (stereo not given),-132.8
15,CCC[C@@H]1CN(C(=O)c2ccccc2-c2ncc[nH]2)C[C@H]1N(C)C,-89.87
16,CCCn1nc2c(cc1=O)CN(Cc1nc(CCOC)no1)CC2,60.93
17,COC(=O)C(O)C1CCN(Cc2cccc(-n3cccn3)c2)CC1 (stereo not given),-42.85
18,Cc1nn(C)c(C)c1-c1ccnc(N(C)Cc2nc(C(C)C)no2)n1,65.96
19,CO[C@H]1CCN(Cc2cnn(C)c2)[C@@H]2CN(Cc3ccncc3)C[C@H]12.O=C(O)C(F)(F)F.O=C(O)C(F)(F)F.O=C(O)C(F)(F)F,-72.72
20,CCOCC(O)CN1CCN(C(=O)Cc2ccccc2Cl)CC1 (stereo not given),-127.6
21,Cc1cccc(COC2COC3(CCN(S(C)(=O)=O)CC3)C2)n1.O=C(O)C(F)(F)F (stereo not given),-59.75
22,Cc1ncccc1C(=O)Nc1cccc(OCC(F)F)n1,-105.7
23,CCN1CC2(CC1=O)CN(Cc1ccoc1)CCN(C(=O)C(C)C)C2 (stereo not given),-77.86
24,CNc1nc(C)c(C(=O)N2C[C@@H](C(=O)O)[C@H](C3CC3)C2)s1,-129.8
